Biological target: Solute carrier family 2, facilitated glucose transporter member 1 (Homo sapiens) (UniProt P11166)
Assay: ST_JUDE_LEISH: Cytotoxicity at 2uM final concentration against transgenic Leishmania Mexicana promastigotes LmGLUT1 that are glucose transport deficient and complemented with the human glucose transporter GLUT1. Activity is measured by DNA content using SYBR green in vitro
Format: functional

Chain of Solute carrier family 2, facilitated glucose transporter member 1 (Homo sapiens) (P11166 whole entry): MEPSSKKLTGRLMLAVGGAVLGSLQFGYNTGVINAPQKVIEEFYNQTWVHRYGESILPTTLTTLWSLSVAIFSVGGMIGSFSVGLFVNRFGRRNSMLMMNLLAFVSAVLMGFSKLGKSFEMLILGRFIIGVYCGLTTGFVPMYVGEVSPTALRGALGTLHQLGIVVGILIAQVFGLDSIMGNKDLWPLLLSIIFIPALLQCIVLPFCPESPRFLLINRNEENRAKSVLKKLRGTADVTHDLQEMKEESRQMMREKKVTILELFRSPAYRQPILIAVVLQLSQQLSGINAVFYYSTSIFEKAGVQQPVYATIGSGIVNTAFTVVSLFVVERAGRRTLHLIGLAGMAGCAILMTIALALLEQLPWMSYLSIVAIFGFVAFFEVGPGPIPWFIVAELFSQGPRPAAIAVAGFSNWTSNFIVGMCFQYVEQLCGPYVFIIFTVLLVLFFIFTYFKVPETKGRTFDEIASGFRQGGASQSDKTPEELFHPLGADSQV

Structure (SMILES)	inhibition [%]
O=C(CNC1=NCCN1)Nc1ccc(NC(=O)Nc2ccc(NC(=O)CNC3=NCCN3)cc2)cc1	3.51
COc1cc(Nc2ccc3cc(S(=O)(=O)N4CCCCC4C)ccc3n2)cc(OC)c1OC (stereo unspecified)	6.4
Cc1cccc2nc(-c3ccc(-c4ccc(CNCCCN5CCCC5=O)cc4)s3)[nH]c12	2.02
CN1CCN(CC(O)CNC(=O)Nc2ccc(Cl)cc2)CC1 (stereo unspecified)	5.3
COc1ccc2nc3cc(Cl)ccc3c(N)c2c1	15.8
O=[N+]([O-])c1ccc(Oc2ccccc2CNCC2CCN(CC3CCCCC3)CC2)cc1	13.6
O=C(NCCCCN1CCC(c2c[nH]c3ccccc23)CC1)c1sc(-c2ccc(C(F)(F)F)cc2)nc1CO	7.38
COc1ccc2nccc([C@@H](O)CN3CCC(NCc4cc5c(Cl)cccc5[nH]4)CC3)c2c1	10.6
COc1ccc(C=NN=c2cc(C)[nH]c3ccc(C)cc23)c2ccccc12	0.11
O=C(Nc1cccc(N2CCC(NCc3cnn(-c4cccc(F)c4)c3)CC2)c1)c1ccncc1	-0.97
COc1cccc(CN2CCC3(CC2)CN(C(=O)Nc2ccc(Cl)c(Cl)c2)C3)c1	2.87
Clc1ccc(C=NN=c2cc[nH]c3ccccc23)cc1	9.89
O=C(Nc1cc(C(F)(F)F)cc(C(F)(F)F)c1)N1CCC(CCN2CCC(c3c[nH]c4ccccc34)CC2)CC1	5.87
c1ccc(Oc2ccc(Nc3ccnc(Nc4ccc(OCCN5CCCCC5)cc4)n3)cc2)cc1	8.95
COc1ccc(-c2cc(-c3ccc(S(C)(=O)=O)cc3)cnc2N)cn1	1.1
CNC(=O)Cc1ccc(C(=O)Nc2cccc(-c3csc(-c4nc5ccccc5[nH]4)c3)c2)cc1	-2.64

— ChEMBL document CHEMBL3433997, “St. Jude Leishmania screening dataset” (2016)
